Laboratory results: PubChem BioAssay (EPA / NIEHS)
Active and inactive are the calls of the source. Rule for the calls: active = hit-call score of the fitted dose curve at least 0.9, where 1 is the maximum; inactive = score below 0.9.

Columns and labels:
[1] = CEETOX_H295R_OHPROG: CeeTox H295R High-throughput Steroidogenesis Assay for OH-Progesterone (OHPROG) (AID 2283435); conditions: actives raise or lower the signal;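 for AC50: human adrenal H295R cells primed 48 h with 10 µM forskolin; 17alpha-hydroxyprogesterone secreted into medium measured by HPLC-MS/MS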
Outline: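 Secreted 17alpha-hydroxyprogesterone is read by tandem MS from media of forskolin-primed H295R cells dosed with chemical for 48 h. Activity is fitted in both directions against DMSO baseline; cytotoxic concentrations are re-tested diluted.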

[2] = CEETOX_H295R_ESTRADIOL: CeeTox H295R High-throughput Steroidogenesis Assay for Estradiol (AID 2283440); conditions: actives raise or lower the signal;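 note: estradiol secreted into medium quantified by LC-MS/MS after dansyl derivatisation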
Outline: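 Readout is estradiol in conditioned medium, quantified by reverse-phase HPLC-MS/MS against a 7-point standard curve. Cells: H295R, forskolin-stimulated, then dosed 48 h in 0.1% DMSO; activity fitted in both directions relative to DMSO.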

[3] = CEETOX_H295R_ESTRONE: CeeTox H295R High-throughput Steroidogenesis Assay for Estrone (AID 2283441); conditions: actives raise or lower the signal;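 note: estrone secreted into medium measured by LC-MS/MS after dansyl derivatization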;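 for AC50: human adrenal H295R cells prestimulated with forskolin for two days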
Outline: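 H295R cells; 48 h forskolin (10 uM) prestimulation; 48 h compound exposure, 0.1% DMSO final. Medium estrone: MTBE extraction, dansyl derivatization, HPLC-MS/MS. Bidirectional fit vs DMSO.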

[4] = CEETOX_H295R_PROG: CeeTox H295R High-throughput Steroidogenesis Assay for Progesterone (PROG) (AID 2283442); conditions: actives raise or lower the signal;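 for AC50: human H295R adrenal cells primed with 10 µM forskolin before dosing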
Outline: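 Measured analyte is progesterone secreted by H295R cells at 48 h of chemical treatment, following 10 uM forskolin priming. Quantitation used HPLC-MS/MS against a 7-point standard curve; cytotoxicity was checked by MTT absorbance.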

[5] = read-out: Tumor necrosis factor receptor superfamily member 6 (Homo sapiens) (UniProt P25445); assay: LTEA_HepaRG_FAS: Life Technologies and Expression Analysis (LTEA) Assay for Fas cell surface death receptor (FAS) using HepaRG (AID 2283447); conditions: mRNA level, 48 h; actives raise or lower the signal
Outline: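 FAS transcript level was measured by TaqMan qRT-PCR against three housekeeping genes after 48 h chemical exposure. Cells were HepaRG, 0.5% DMSO vehicle, with a top concentration of 100 uM and half-log dilutions over eight points, in duplicate.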

[6] = read-out: Fatty acid synthase (Homo sapiens) (UniProt P49327); assay: LTEA_HepaRG_FASN: Life Technologies and Expression Analysis (LTEA) Assay for Fatty Acid Synthase (FASN) using HepaRG (AID 2283448); conditions: mRNA level, 48 h; actives raise or lower the signal;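 for AC50: differentiated human HepaRG liver cells in serum-free induction medium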
Outline: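 Transcript-level assay: HepaRG liver cells are treated for 48 h across an eight-point range topping at 100 uM, and FASN mRNA, normalized to three housekeeping genes, is compared with DMSO controls in both directions.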

[7] = CEETOX_H295R_ANDR: CeeTox H295R High-throughput Steroidogenesis Assay for Androstenedione (ANDR) (AID 2283436); conditions: actives raise or lower the signal;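 note: human H295R adrenal cells exposed for 48 h with androstenedione measured in medium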
Outline: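 Read-out is androstenedione secreted into medium, measured by tandem mass spectrometry after liquid-liquid extraction. Cells were H295R, dosed for 48 h per modified OECD 456; activity fitted in both directions relative to DMSO.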

[8] = CEETOX_H295R_CORTIC: CeeTox H295R High-throughput Steroidogenesis Assay for Corticosterone (CORTIC) (AID 2283437); conditions: actives raise or lower the signal;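 note: corticosterone secreted into medium quantified by mass spectrometry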;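 for AC50: human H295R adrenal cells prestimulated with forskolin before chemical exposure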
Outline: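 Corticosterone secreted into medium is measured by reverse-phase HPLC with tandem MS following liquid-liquid extraction. Cells are forskolin-stimulated (10 uM, 48 h) before 48 h test exposure; activity fitted in both directions against DMSO.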

[9] = CEETOX_H295R_CORTISOL: CeeTox H295R High-throughput Steroidogenesis Assay for Cortisol (AID 2283438); conditions: actives raise or lower the signal;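 note: cortisol secreted into medium quantified by LC-MS/MS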
Outline: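 Human adrenocortical H295R cells (passage ≤10) received test chemicals for 48 h after forskolin priming. Secreted cortisol was measured by LC-MS/MS.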

[10] = CEETOX_H295R_DOC: CeeTox H295R High-throughput Steroidogenesis Assay for DOC (AID 2283439); conditions: actives raise or lower the signal
Outline: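 Secreted DOC was quantified from H295R media by HPLC-MS/MS after 48 h chemical exposure following 48 h forskolin (10 uM) prestimulation. Values were fitted in both directions relative to DMSO, the negative control and baseline.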

Measured: AC50

Sequence of Fatty acid synthase (Homo sapiens) (P49327 whole entry, looked up): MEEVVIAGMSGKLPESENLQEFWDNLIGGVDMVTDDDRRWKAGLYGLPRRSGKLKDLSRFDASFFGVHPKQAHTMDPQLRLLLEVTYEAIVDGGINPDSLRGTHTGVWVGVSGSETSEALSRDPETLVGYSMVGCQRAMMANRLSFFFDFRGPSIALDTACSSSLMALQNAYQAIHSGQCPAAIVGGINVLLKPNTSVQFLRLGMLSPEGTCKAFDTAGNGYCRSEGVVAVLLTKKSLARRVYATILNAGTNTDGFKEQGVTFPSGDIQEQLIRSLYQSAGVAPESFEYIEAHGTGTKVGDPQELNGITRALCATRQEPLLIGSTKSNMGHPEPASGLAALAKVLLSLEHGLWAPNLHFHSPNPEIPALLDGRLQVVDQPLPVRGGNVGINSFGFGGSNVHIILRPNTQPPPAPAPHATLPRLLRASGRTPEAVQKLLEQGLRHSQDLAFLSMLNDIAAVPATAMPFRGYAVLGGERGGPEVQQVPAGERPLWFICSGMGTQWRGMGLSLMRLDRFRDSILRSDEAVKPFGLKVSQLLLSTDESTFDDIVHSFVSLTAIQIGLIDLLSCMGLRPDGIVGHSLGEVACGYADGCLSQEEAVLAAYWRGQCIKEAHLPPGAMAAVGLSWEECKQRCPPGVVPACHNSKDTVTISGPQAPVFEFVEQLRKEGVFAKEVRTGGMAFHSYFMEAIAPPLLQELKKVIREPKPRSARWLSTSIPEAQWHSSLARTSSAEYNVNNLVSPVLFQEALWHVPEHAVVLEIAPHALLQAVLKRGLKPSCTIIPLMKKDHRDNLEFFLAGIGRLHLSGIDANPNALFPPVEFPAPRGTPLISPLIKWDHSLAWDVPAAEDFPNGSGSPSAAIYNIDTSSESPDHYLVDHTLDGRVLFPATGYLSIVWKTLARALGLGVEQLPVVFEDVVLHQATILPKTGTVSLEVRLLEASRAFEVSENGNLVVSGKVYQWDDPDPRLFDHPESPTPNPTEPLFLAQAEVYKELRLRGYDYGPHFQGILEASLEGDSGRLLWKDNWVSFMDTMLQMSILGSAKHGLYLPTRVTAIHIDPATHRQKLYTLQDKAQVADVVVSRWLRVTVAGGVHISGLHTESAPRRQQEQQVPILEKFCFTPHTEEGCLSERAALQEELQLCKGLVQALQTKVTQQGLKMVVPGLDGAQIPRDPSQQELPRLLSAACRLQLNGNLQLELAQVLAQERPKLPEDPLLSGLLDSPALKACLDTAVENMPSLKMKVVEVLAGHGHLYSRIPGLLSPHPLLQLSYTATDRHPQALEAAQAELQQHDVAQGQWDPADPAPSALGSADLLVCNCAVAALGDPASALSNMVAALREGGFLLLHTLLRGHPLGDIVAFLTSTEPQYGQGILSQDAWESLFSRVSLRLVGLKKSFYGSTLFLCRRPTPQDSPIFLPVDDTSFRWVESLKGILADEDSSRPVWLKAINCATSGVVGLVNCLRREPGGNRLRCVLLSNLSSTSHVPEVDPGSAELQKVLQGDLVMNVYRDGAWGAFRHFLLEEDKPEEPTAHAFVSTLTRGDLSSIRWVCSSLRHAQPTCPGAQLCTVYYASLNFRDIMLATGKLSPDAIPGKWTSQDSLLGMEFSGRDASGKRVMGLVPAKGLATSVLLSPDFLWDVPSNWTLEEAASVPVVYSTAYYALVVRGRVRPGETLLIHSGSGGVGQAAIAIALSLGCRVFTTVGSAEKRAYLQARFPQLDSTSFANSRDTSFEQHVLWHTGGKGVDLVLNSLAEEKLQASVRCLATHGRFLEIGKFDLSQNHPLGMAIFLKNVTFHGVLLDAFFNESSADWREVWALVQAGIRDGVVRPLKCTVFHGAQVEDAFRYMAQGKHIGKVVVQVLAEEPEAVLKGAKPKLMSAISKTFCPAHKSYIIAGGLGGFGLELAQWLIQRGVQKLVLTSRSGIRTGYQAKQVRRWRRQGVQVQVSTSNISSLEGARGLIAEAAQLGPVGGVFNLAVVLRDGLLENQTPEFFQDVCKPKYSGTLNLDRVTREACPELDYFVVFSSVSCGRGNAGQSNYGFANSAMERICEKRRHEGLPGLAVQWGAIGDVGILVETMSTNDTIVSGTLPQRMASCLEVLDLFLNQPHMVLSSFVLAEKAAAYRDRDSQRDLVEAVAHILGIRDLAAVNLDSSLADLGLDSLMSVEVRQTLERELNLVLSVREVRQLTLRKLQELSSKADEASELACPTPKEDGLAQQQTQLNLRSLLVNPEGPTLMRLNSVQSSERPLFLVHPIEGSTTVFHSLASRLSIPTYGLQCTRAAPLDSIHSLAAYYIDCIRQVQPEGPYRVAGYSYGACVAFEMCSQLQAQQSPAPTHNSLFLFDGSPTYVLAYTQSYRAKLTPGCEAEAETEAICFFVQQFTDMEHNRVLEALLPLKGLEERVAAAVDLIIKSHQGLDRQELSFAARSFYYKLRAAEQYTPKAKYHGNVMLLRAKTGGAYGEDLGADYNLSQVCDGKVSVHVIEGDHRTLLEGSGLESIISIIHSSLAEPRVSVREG

CC(C)Nc1nc(Cl)nc(NC(C)C)n1
inactive: [1] | [2] | [4] | [5] | [6]
active: [3] 23.1 µM

COCc1cnc(C2=NC(C)(C(C)C)C(=O)N2)c(C(=O)O)c1 (configuration not stated)
inactive: all assays above

COC(=O)NC(=S)Nc1ccccc1NC(=S)NC(=O)OC
not listed: [7]
inactive: all other assays above

CN/C(=N\[N+](=O)[O-])NCc1cnc(Cl)s1
active: [6] 50 µM
inactive: [1] | [2] | [3] | [4] | [5]

CCCN(CC)CC1COC2(CCC(C(C)(C)C)CC2)O1 (configuration not stated)
active: [1] 0.112 µM | [10] 0.812 µM | [4] 0.38 µM | [6] 0.274 µM
not listed: [7]
inactive: all other assays above

CC1(C)CCC(=Cc2ccc(Cl)cc2)C1(O)Cn1cncn1 (configuration not stated)
active: [9] 5 µM | [10] 1.59 µM | [4] 0.716 µM | [6] 6.85 µM
inactive: all other assays above

CCOP(=S)(OCC)Oc1nc(Cl)n(C(C)C)n1
active: [1] 35.8 µM | [4] 61.8 µM | [6] 30.5 µM
inactive: [8] | [9] | [10] | [5]

CCOc1nc(C(Cl)(Cl)Cl)ns1
inactive: [1] | [2] | [3] | [4] | [6]

CCCCC(C#N)(Cn1cncn1)c1ccc(Cl)cc1 (configuration not stated)
active: [1] 4.02 µM | [9] 0.832 µM | [10] 36.5 µM | [6] 22.1 µM
inactive: [8] | [4] | [5]

COc1cc(Cl)c(OC)cc1Cl
not listed: [7]
inactive: all other assays above

CC(C)Oc1cccc(NC(=O)c2ccccc2C(F)(F)F)c1
active: [1] 13.7 µM | [9] 37.5 µM | [10] 7.26 µM | [4] 8.93 µM | [6] 65.2 µM
inactive: [8] | [2] | [3] | [5]

O=C(Nc1ccccc1-c1ccc(Cl)cc1)c1cccnc1Cl
active: [10] 9.59 µM | [4] 13.1 µM
not listed: [7]
inactive: all other assays above

COP(=S)(OC)SCn1nnc2ccccc2c1=O
active: [1] 2.27 µM
not listed: [8] | [9] | [10]
inactive: all other assays above

Cc1nc(N(C)C)nc(OC(=O)N(C)C)c1C
not listed: [7]
inactive: all other assays above

CC1(C)CON(Cc2ccccc2Cl)C1=O
inactive: [1] | [2] | [3] | [4] | [5] | [6]

CCN(CC)c1nc(C)cc(OP(=S)(OC)OC)n1
inactive: [1] | [9] | [5]
active: [8] 24.7 µM | [10] 36.2 µM | [2] 1.22 µM | [3] 1.62 µM | [4] 45.8 µM | [6] 27.4 µM

N#Cc1c(Cl)cccc1Cl
not listed: [7]
inactive: all other assays above

CNC(=O)Oc1cccc2ccccc12
inactive: [1] | [4] | [5] | [6]

CCNP(=S)(OC)O/C(C)=C/C(=O)OC(C)C (configuration not stated)
active: [8] 50 µM | [10] 50 µM | [4] 50 µM | [6] 36.3 µM
not listed: [7]
inactive: all other assays above

Clc1nc(Cl)nc(Nc2ccccc2Cl)n1
active: [10] 2.71 µM
not listed: [7]
inactive: all other assays above

CCN(CC)C(=O)C(C)Oc1cccc2ccccc12 (configuration not stated)
inactive: [1] | [2] | [3] | [4] | [5] | [6]

CCSC(=O)N1CCCCCC1
inactive: [1] | [2] | [3] | [4] | [5] | [6]

Cc1ccc(N=CN(C)C=Nc2ccc(C)cc2C)c(C)c1
inactive: [5] | [6]

O=C1C2CC=CCC2C(=O)N1SC(Cl)(Cl)Cl (configuration not stated)
active: [6] 70.9 µM
inactive: [1] | [2] | [3] | [4] | [5]

CC(C)NC(=O)N1CC(=O)N(c2cc(Cl)cc(Cl)c2)C1=O
active: [1] 19 µM | [4] 16.9 µM | [6] 16.2 µM
inactive: [5]
